PubChem BioAssay (NCATS)
Inconclusive results are not listed. The source made the active and inactive calls. Calls come from the whole dose curve; as a rule, active = well fitted cell-killing curve with a large enough effect; inconclusive = small, poorly fitted or top-dose-only effect, or effect the other way; inactive = no such curve, though single readings can be large or run the other way.
Potency is the fitted concentration of half-maximal effect.

Experiment: Quantitative High-Throughput drug screen in 47 multiple myeloma cell lines against the NCATS MIPE library collection: OCIMY7_PLB cell viability assay (AID 1918987); note: nearly all actives have a fitted effect of over 65% in size
Conditions: OCI-MY7 myeloma viability, CellTiter-Glo ATP, 48 h; viability (% of DMSO): at 45.8 µM (top of the series)
Text: PI: Beverly A. Mock Ph.D.
Laboratory of Cancer Biology and Genetics,
Center for Cancer Research, National Cancer Institute,
National Institute of Health, Bethesda, Maryland
Drug resistance and disease progression are common in multiple myeloma (MM) patients, underscoring the need for new therapeutic combinations. […] We hypothesized that effective combinations would reduce MYC expression and enhance p16 activity. […] These preclinical data identify potentially useful drug combinations for evaluation in drug-resistant MM and reveal potential mechanisms of combined drug sensitivity.
Described herein is the primary MIPE qHTS used to cherrypick compounds. Validated compounds were then further tested for potential synergistic activiy.
[1] Peat TJ, Gaikwad SM, Dubois W, Gyabaah-Kessie N, Zhang S, Gorjifard S, Phyo Z, Andres M, Hughitt VK, Simpson RM, Miller MA, Girvin AT, Taylor A, Williams D, D'Antonio N, Zhang Y, Rajagopalan A, Flietner E, Wilson K, Zhang X, Shinn P, Klumpp-Thomas C, McKnight C, Itkin Z, Chen L, Kazandijian D, Zhang J, Michalowski AM, Simmons JK, Keats J, Thomas CJ, Mock BA. Drug combinations identified by high-throughput screening promote cell cycle transition and upregulate Smad pathways in myeloma. Cancer Lett. 2023 Aug 1;568:216284. doi: 10.1016/j.canlet.2023.216284. Epub 2023 Jun 24. PMID: 37356470; PMCID: PMC10408729.
SEQUENCE No. (e.g., 1, 2, 3, etc.); […] (e.g., Cells, Incubation, Reagent, etc.); VALUE and DESCRIPTION.
1; Cells; 5 uL; white, solid bottom 1536-well Greiner assay plate.
2; Compounds; 23 nL; Kalypsis pin tool (Wako USA) equipped with a 1536-well pin head to transfer to the assay plates.
3; Incubation; 48 hours; 37C incubation.
4; Reagent;5uL; CellTiter Glo (Promega).
5; Detector; 425V; Luminescence; Viewlux PerkinElmer.
NOTES (numbers refer to Sequence numbers above)
1. The cell-based screening methods employed in this study were like those previously published. Briefly, the corresponding myeloma cell lines were screened in 1,536-well plates with 500 cells, 5-uL per well for inhibition of cell viability (assessed by measuring ATP levels with CellTiterGlo).
2. NCATS MIPE 4.0 library of approved and investigational drugs were added using the Kalypsis pin tool. Wells treated with DMSO only for 100% viability and media only for 0% viability were used as controls.
3. The assay plates were covered and incubated for 48 hours in a 37C, 5% CO2 incubator with controlled humidity.
4. After 48 hours, CellTilter-GloTM luminescent substrate mix (Promega) reagent was added to the assay plate and plates we incubated for 5 min at room temperature.
5. Signal was measured as median relative luminescence units on a ViewLux (PerkinElmer) multiplate reader.
[1] Heske CM, Davis MI, Baumgart JT, Wilson K, Gormally MV, Chen L, Zhang X, Ceribelli M, Duveau DY, Guha R, Ferrer M, Arnaldez FI, Ji J, Tran HL, Zhang Y, Mendoza A, Helman LJ, Thomas CJ. Matrix Screen Identifies Synergistic Combination of PARP Inhibitors and Nicotinamide Phosphoribosyltransferase (NAMPT) Inhibitors in Ewing Sarcoma. Clin Cancer Res. 2017 Dec 1;23(23):7301-7311. doi: 10.1158/1078-0432.CCR-17-1121. Epub 2017 Sep 12. PMID: 28899971; PMCID: PMC6636827.
For CCC(C(=O)O)C1CCC(C)C(C(C)C(O)C(C)C(=O)C(CC)C2OC3(C=CC(O)[C@@]4(CC[C@](C)(C5CC[C@@](O)(CC)C(C)O5)O4)O3)C(C)CC2C)O1 (stereo not given in full), the Potency was 2960 nM (active).
In the case of Cn1cc(C2=C(c3c4n(c5ccccc35)CCC(CN)C4)C(=O)NC2=O)c2ccccc21 (stereo not given), the Potency is reported as 7430 nM (active).
In the case of COc1ccc(S(=O)(=O)Nc2cccnc2Nc2ccc(O)cc2)cc1, the Potency is reported as 37.2 nM (active).
In the case of CC(C)c1cnn2c(NCc3ccccc3)cc(NCCCCCCN)nc12, the Potency is reported as 11800 nM (active).
For O=c1c(O)c(-c2ccc(O)c(O)c2)oc2cc(O)ccc12, the Potency was 6620 nM (active).
For CN1CCc2c(c3ccccc3n2Cc2ccc(C(=O)NO)cc2)C1, the Potency was 9350 nM (active).
In the case of CNC(=O)Nc1ccc(-c2nc(N3CC4CCC(C3)O4)c3cnn(C4CCC5(CC4)OCCO5)c3n2)cc1, the Potency is reported as 3720 nM (active).
In the case of COC(=O)[C@@H]1[C@H]2C[C@@H]3c4[nH]c5ccccc5c4CCN3C[C@@H]2CC[C@@H]1O, the Potency is reported as “inactive”.
In the case of C[C@H](NCc1ccc(OCc2cccc(F)c2)cc1)C(N)=O, the Potency is reported as 3320 nM (active).
With O=C(Nc1cccc(Nc2ncc(Br)c(NCCc3cnc[nH]3)n2)c1)N1CCCC1 the Potency was 3720 nM (active).
In the case of CCCNC(=O)[C@H]1O[C@H]1C(=O)N[C@H](C(=O)N1CCC[C@@H]1C(=O)OC)C(C)CC (stereo not given in full), the Potency is reported as 3320 nM (active).
In the case of Cn1c(Nc2ccc(C(F)(F)F)cc2)nc2cc(Oc3ccnc(-c4ncc(C(F)(F)F)[nH]4)c3)ccc21, the Potency is reported as 3720 nM (active).
For CC(C)Oc1ccc(C(=O)N[C@H](CNC(=O)CN(C)C)Cc2ccc(-c3cn4cccc([C@H](C)O)c4n3)cc2)cc1Cl, the Potency was 332 nM (active).
With CN(C)c1ccc(C(=O)NCCCCCCC(=O)NO)cc1 the Potency was 590 nM (active).
With Oc1ccc(-c2ccc(-c3cc(Nc4cccc(CNC5CC5)c4)n[nH]3)cc2)c(O)c1 the Potency was 4690 nM (active).
With COC(=O)C=CC(=O)OC the Potency was 1320 nM (active).
For COC1=C(OC)C(=O)C(CC=C(C)CCC=C(C)CCC=C(C)CCC=C(C)CCC=C(C)CCC=C(C)CCC=C(C)CCC=C(C)CCC=C(C)CCC=C(C)C)=C(C)C1=O, the Potency was “inactive”.
In the case of CN[C@@H]1C[C@H]2O[C@@](C)([C@H]1OC)n1c3ccccc3c3c4c(c5c6ccccc6n2c5c31)C(=O)N[C@H]4O, the Potency is reported as 23.5 nM (active).
With Oc1cc2c(cc1O)C1c3ccc(O)c(O)c3OCC1(O)C2 (stereo not given) the Potency was “inactive”.
With N=c1ccn2c(n1)O[C@H]1[C@@H](O)[C@@H](CO)O[C@H]12 the Potency was 332 nM (active).
With CCNC(=O)c1cc2c(-c3cc(OCCN4CCCC4)c(Cl)cc3Cl)nc(N)nc2s1 the Potency was 372 nM (active).
With O=C(C=Cc1ccc(CN(CCO)CCc2c[nH]c3ccccc23)cc1)NO the Potency was 83.3 nM (active).
For CCN(CC)Cc1ccc2cc(COC(=O)Nc3ccc(C(=O)NO)cc3)ccc2c1, the Potency was 372 nM (active).
With COC1=C2C[C@@H](C)C[C@H](OC)[C@@H](O)[C@@H](C)C=C(C)[C@H](OC(N)=O)[C@@H](OC)C=CC=C(C)C(=O)NC(=CC1=O)C2=O the Potency was 74.3 nM (active).
With Nc1nc(N)c2nc(-c3cccc(O)c3)c(-c3cccc(O)c3)nc2n1 the Potency was 372 nM (active).
In the case of CCN(C(=O)c1c(O)c2c(Cl)cccc2n(C)c1=O)c1ccccc1, the Potency is reported as “inactive”.
In the case of C[C@]12C=CC(=O)N[C@@H]1CC[C@H]1[C@H]3CC[C@@H](C(=O)Nc4cc(C(F)(F)F)ccc4C(F)(F)F)[C@@]3(C)CC[C@@H]12, the Potency is reported as 16600 nM (active).
With CC(=O)ON=C1C(c2c(O)[nH]c3cc(Br)ccc23)=Nc2ccccc21 the Potency was 1480 nM (active).
For C=CCNC1=C2C[C@@H](C)C[C@H](OC)[C@@H](O)[C@@H](C)C=C(C)[C@H](OC(N)=O)[C@@H](OC)C=CC=C(C)C(=O)NC(=CC1=O)C2=O, the Potency was 833 nM (active).
For C#C[C@]1(O)CC[C@@H]2[C@@H]3CCc4cc(O)ccc4[C@H]3CC[C@@]21C, the Potency was 3720 nM (active).
For COc1ccc(C[C@@H](C)[C@@H](C)Cc2ccc(OC)c(OC)c2)cc1OC, the Potency was 296 nM (active).
In the case of CCOC(=O)N1CCN([N+]([O-])=NOc2ccc([N+](=O)[O-])cc2C#N)CC1, the Potency is reported as 590 nM (active).
In the case of C=CC(=O)Nc1ccc2ncnc(Nc3ccc(OCc4cccc(F)c4)c(Cl)c3)c2c1, the Potency is reported as 105 nM (active).
In the case of O=C(Nc1nnc(-c2ccco2)o1)c1cc(-c2ccccc2)nc2ccccc12, the Potency is reported as 16600 nM (active).
For C[C@@H]1CC[C@@]2(OC1)OC1CC3C4CC=C5CC(O)CCC5(C)C4CCC3(C)C1[C@@H]2C (stereo not given in full), the Potency was “inactive”.
In the case of O=C1NC(=O)[C@@H](c2cn3c4c(cccc24)CCC3)[C@H]1c1c[nH]c2ccccc12, the Potency is reported as 37.2 nM (active).
For O=C1c2c(O)cccc2[C@@H]([C@@H]2O[C@H](CO)[C@@H](O)[C@H](O)[C@H]2O)c2cc(CO)cc(O)c21, the Potency was “inactive”.
For CCc1cc(C(C)=NOCc2ccc(C3CCCCC3)c(C(F)(F)F)c2)ccc1CN1CC(C(=O)O)C1, the Potency was 16600 nM (active).
For C[C@@]12C[C@@]3(O)O[C@@H](O1)[C@]1(COC(=O)c4ccccc4)[C@@H]3C[C@@]12O[C@@H]1O[C@H](CO)[C@@H](O)[C@H](O)[C@@H]1O, the Potency was “inactive”.
In the case of CN1CCCN(C(=O)c2cccc(-c3ccc(C=C4C(=O)Nc5ccc(Cl)cc54)o3)c2)CC1, the Potency is reported as 10500 nM (active).
